Sampled rows, rich in hits. Any-hit rate of the full collection: about 10%.
GPT2 inhibitor – inhibitors of human GPT2 alanine aminotransferase | actives 0.25% (n = 100,000) | Recombinant GPT2, coupled pyruvate oxidase/HRP Amplex Red fluorescence | Potency, µM (series often up to 57.7 µM), for inactives: top-dose activity change, negative = inhibition, most hits filed as inhibitors | Q8TD30 | AID 1671188; further: on the % scale 0 is the no-effect control and ±100 the full control effect; nearly all actives have a fitted effect of over 60% in size
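Fluorescence read-out: pyruvate from GPT2 turnover coupled to pyruvate oxidase, HRP and Amplex Red (0.2mM ThPP, 0.2U/mL PO and HRP, 50uM Amplex final). Substrates 250uM a-KG, 2mM L-alanine; enzyme 10ng/uL; 30 min RT.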
hNpr1 antagonist – blocks ANP-stimulated signaling of human Npr1 receptor | P16066 | HEK293 hNpr1 GloSensor cGMP, ANP-stimulated luminescence | Potency, µM (titrated, usually from 46.3 µM), without a hit: top-dose activity change, negative = inhibition, actives largely listed as inhibitors | actives 1.6% (n = 76,000); calls by dose curve; further: on the % scale 0 is the no-effect control and ±100 the full control effect; nearly all actives have a fitted effect of over 60% in size
Target sequence (P16066 whole entry, looked up): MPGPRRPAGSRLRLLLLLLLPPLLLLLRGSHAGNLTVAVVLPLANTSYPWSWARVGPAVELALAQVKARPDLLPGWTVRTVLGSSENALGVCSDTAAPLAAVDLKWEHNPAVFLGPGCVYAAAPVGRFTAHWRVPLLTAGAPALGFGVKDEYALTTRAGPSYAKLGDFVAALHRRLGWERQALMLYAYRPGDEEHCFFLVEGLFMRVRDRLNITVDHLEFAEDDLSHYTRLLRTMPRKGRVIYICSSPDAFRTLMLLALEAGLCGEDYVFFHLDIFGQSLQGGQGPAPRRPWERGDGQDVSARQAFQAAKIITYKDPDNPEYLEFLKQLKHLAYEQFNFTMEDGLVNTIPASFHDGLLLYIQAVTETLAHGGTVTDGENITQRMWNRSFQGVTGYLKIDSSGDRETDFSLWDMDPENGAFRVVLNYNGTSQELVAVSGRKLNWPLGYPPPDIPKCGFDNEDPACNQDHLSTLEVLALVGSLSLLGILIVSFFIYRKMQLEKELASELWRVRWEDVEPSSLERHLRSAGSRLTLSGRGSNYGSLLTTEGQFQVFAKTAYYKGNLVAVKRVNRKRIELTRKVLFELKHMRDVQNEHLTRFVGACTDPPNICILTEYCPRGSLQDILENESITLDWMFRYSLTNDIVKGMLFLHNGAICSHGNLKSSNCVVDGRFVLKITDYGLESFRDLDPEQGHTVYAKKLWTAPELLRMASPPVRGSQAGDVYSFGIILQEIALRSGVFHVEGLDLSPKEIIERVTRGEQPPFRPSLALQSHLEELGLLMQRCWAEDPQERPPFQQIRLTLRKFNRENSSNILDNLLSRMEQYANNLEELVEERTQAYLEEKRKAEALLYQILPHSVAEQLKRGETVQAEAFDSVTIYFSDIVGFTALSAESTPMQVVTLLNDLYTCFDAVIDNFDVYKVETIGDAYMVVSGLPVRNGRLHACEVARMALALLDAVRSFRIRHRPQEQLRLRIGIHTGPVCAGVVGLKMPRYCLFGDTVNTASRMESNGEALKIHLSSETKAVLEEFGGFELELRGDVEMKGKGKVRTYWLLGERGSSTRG
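Compound pre-incubated 30 min at room temperature on GloSensor-loaded HEK293 cells stably carrying hNpr1 and the pGS-40F cGMP biosensor. Stimulation uses hNppA at 0.1 nM final; luminescence is taken at baseline and 20 min post-agonist.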
FLuc inh – blocks purified firefly luciferase enzyme activity; P08659; purified P. pyralis luciferase, luminescence, biochemical; Potency, µM (doses to about 115 µM), hits mostly inhibitors; actives 2.5% (n = 76,000); AID 1347043; further: on the % scale 0 is the no-effect control and ±100 the full control effect; nearly all actives have a fitted effect of over 65% in size
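Purified P. pyralis luciferase (10nM final) in 50mM Tris acetate pH 7.5, 10mM Mg acetate, 0.01% Tween-20, 0.05% BSA with 10uM D-luciferin and 10uM ATP. Compounds titrated qHTS. Luminescence imaged on CCD.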
HEK293 tox – kills HEK 293 cells; HEK 293 viability, ATP luminescence (CellTiter-Glo), 48-72 h; Potency, µM (top dose mostly 115 µM), for the others: top-dose activity change, negative = cytotoxicity, actives largely listed as inhibitors; actives 6.6% (n = 94,000); AID 1345083; further: on the % scale 0 is the no-effect control and ±100 the full control effect; nearly all actives have a fitted effect of over 60% in size
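HEK 293 cells seeded at 250 cells/well were exposed to compound for 48 or 72 hr at 37 degree Celsius. Viability taken as ATP content by CellTiter-Glo luminescence.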
3T3 cytotox – kills NIH 3T3 cells. NIH 3T3 viability, CellTiter-Glo ATP luminescence, 48-72 h. actives 4.3% (n = 94,000). Potency, µM (titrated, usually from 96.7 µM), for inactives: at the top dose activity change, negative = cytotoxicity, hits mostly inhibitors; further: on the % scale 0 is the no-effect control and ±100 the full control effect; nearly all actives have a fitted effect of over 55% in size
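Mouse fibroblast NIH 3T3 cells, 400 per well, received compound via pintool and were incubated for 48 or 72 hr prior to CellTiter-Glo ATP luminescence measurement.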
NPR1 antag cnf – confirmation of human Npr1 natriuretic peptide receptor antagonists. Potency, µM (titrated, usually from 57.6 µM), inactives show at the highest dose activity change, negative = inhibition, hits mostly inhibitors. AID 1347044. shares compounds with hNpr1 antagonist. HEK293 hNpr1 cGMP GloSensor luminescence, ANP-stimulated. actives 76% (n = 1,400); calls by dose curve; further: nearly all actives have a fitted effect of over 70% in size
Npr2 selectivity – selectivity test of Npr1 antagonists against human Npr2. HEK293 hNpr2 GloSensor cGMP luminescence, CNP-stimulated. Potency, µM (highest dose often 57.6 µM), inactives show at the highest dose activity change, negative = inhibition, actives largely listed as inhibitors. shares compounds with hNpr1 antagonist. actives 67% (n = 1,400); calls by dose curve; further: nearly all actives have a fitted effect of over 70% in size
FLuc counter – FLuc enzyme inhibition, Npr1 counter-screen; purified FLuc enzyme, luminescence, Km substrate; actives 0.7% (n = 1,400); Potency, µM (titrated, usually from 57.6 µM), for inactives: at the top dose activity change, negative = inhibition, actives largely listed as inhibitors; shares compounds with hNpr1 antagonist; further: series mostly up to about 58 µM; 0% is about no effect
GloSensor ctrl – counter-screen for Npr1 antagonists: GloSensor control cell line; shares compounds with hNpr1 antagonist; HEK293 GloSensor cGMP, SNP-stimulated, luminescence; Potency, µM (titrated, usually from 57.6 µM), without a hit: at the highest dose activity change, negative = inhibition, usual class: inhibitors; actives 69% (n = 1,400); calls by dose curve; further: on the % scale 0 is the no-effect control and ±100 the full control effect; nearly all actives have a fitted effect of over 70% in size
Numbers without * were called inactive; [ ] = another dose, or the depositor's remark. Unless noted, the call rests on the fitted dose curve; in most records, active means well fitted curve in the direction sought with a large enough effect; inconclusive means small, poorly fitted or top-dose-only effect, or another doubt; inactive means no such curve, though single readings can be large; an effect the other way counts as inactive or inconclusive. Potency means the concentration at half of the fitted maximal effect.

How did CCOC(=O)C1CCCN(C(=O)c2cnc3cc(C)nn3c2)C1 (stereo not given) do in these assays?
GPT2 inhibitor: -13.1%[88.5 µM]; HEK293 tox: inconclusive; 3T3 cytotox: -11.7%[138 µM]

Results for COCCC1(NS(C)(=O)=O)CCN(C(=O)NCCc2ccccc2)CC1 ?
GPT2 inhibitor: -6.3%; HEK293 tox: inactive; 3T3 cytotox: -15.1%

What do the screens show for `COc1ccc(-c2noc(-c3cccn3CC(=O)N3CCN(c4ccc(F)cc4)CC3)n2)cc1F`?
GPT2 inhibitor: -2.3%; hNpr1 antagonist: 3.8%; FLuc inh: inactive; HEK293 tox: 7.7%; 3T3 cytotox: inactive

Results for c1cn(C2CCSC2)c(-c2cc3n(n2)CCNC3)n1 (stereo not given) ?
GPT2 inhibitor: inconclusive; hNpr1 antagonist: -0.4%; FLuc inh: inactive; HEK293 tox: -5.7%; 3T3 cytotox: -0.3%

How did O=C(NCc1ccccc1)c1csc(N2CCN(c3ccc(Cl)cc3)CC2)n1 do in these assays?
GPT2 inhibitor: inactive; hNpr1 antagonist: 11.2µM*; FLuc inh: inactive; HEK293 tox: inconclusive; 3T3 cytotox: -12.0%; NPR1 antag cnf: 21.7µM*; Npr2 selectivity: 21.7µM*; FLuc counter: 0.0%; GloSensor ctrl: 21.7µM*

Results for CC1=C[C@@H](CN(C)Cc2cccnc2)[C@H](C(C)C)C[C@H]1Cc1nnc(-c2ccc([N+](=O)[O-])cc2)o1 ?
GPT2 inhibitor: inactive; hNpr1 antagonist: 20µM*; FLuc inh: inactive; HEK293 tox: 22.4µM*; 3T3 cytotox: 15.8µM*; NPR1 antag cnf: 15.3µM*; Npr2 selectivity: 17.2µM*; FLuc counter: 0.8%; GloSensor ctrl: 12.2µM*

Results for COc1cccc(-c2ccc(C(=O)N3CCC(C(=O)N4CCN(Cc5ccccc5)CC4)CC3)cc2)c1 ?
GPT2 inhibitor: inactive; HEK293 tox: inconclusive; 3T3 cytotox: inconclusive

Results for CC(Oc1ccccc1)C(=O)N1CC(Oc2ccc(-c3nc(-c4ccccc4)no3)cc2)C1 (stereo not given) ?
GPT2 inhibitor: inactive; HEK293 tox: inconclusive; 3T3 cytotox: inconclusive

What do the screens show for `Cc1ccc(-c2noc(CCCC(=O)N3CCC(CCOc4ccccc4F)C3)n2)cc1` (stereo not given)?
GPT2 inhibitor: -1.7%; hNpr1 antagonist: 4.47µM*; FLuc inh: inactive; HEK293 tox: inconclusive; 3T3 cytotox: inconclusive; NPR1 antag cnf: 17.2µM*; Npr2 selectivity: 19.3µM*; FLuc counter: -2.6%; GloSensor ctrl: 15.3µM*

What do the screens show for `COc1ccc(-c2noc(CC3CCN(C(=O)c4ccccc4C)CC3)n2)cc1`?
GPT2 inhibitor: -20.2%; hNpr1 antagonist: 10µM*; FLuc inh: inactive; HEK293 tox: inconclusive; 3T3 cytotox: inconclusive; NPR1 antag cnf: 15.3µM*; Npr2 selectivity: 17.2µM*; FLuc counter: 3.1%; GloSensor ctrl: 12.2µM*

Results for O=C(NCc1ccc(F)cc1)C1CN(c2cccc(Cl)c2)C(=O)N1 (stereo not given) ?
GPT2 inhibitor: inactive; hNpr1 antagonist: 5.5%[70.6 µM]; FLuc inh: inactive; HEK293 tox: inconclusive; 3T3 cytotox: inconclusive

What do the screens show for `O=c1n(-c2ccncc2)nc2n1CCN(Cc1ccc(C(F)(F)F)cc1)C2`?
GPT2 inhibitor: -5.8%; hNpr1 antagonist: 15.8µM*; FLuc inh: inactive; HEK293 tox: 12.6µM*; 3T3 cytotox: inconclusive; NPR1 antag cnf: 15.3µM*; Npr2 selectivity: 17.2µM*; FLuc counter: 4.2%[86.2 µM]; GloSensor ctrl: 12.2µM*

What do the screens show for `O=C(Nc1ccncc1)C1=NO[C@@H]2CN(CCc3ccccc3)C[C@H]12`?
GPT2 inhibitor: inactive; hNpr1 antagonist: inconclusive; FLuc inh: inactive; HEK293 tox: inconclusive; 3T3 cytotox: inconclusive; NPR1 antag cnf: 39.6µM*; Npr2 selectivity: inconclusive; FLuc counter: 4.9%[86.2 µM]; GloSensor ctrl: 35.3µM*

Results for CC(=O)c1cccc(NC(=O)O[C@@H]2CO[C@H]3[C@@H]2OC[C@@H]3NC(=S)NC2CCCCC2)c1 ?
GPT2 inhibitor: -4.0%; hNpr1 antagonist: 17.8µM*; FLuc inh: inactive; HEK293 tox: inconclusive; 3T3 cytotox: inconclusive; NPR1 antag cnf: 24.3µM*; Npr2 selectivity: 24.3µM*; FLuc counter: 0.4%; GloSensor ctrl: inconclusive

Results for O=C(NCc1ccccc1Cl)c1csc(N2CCN(c3ccc(F)cc3)CC2)n1 ?
GPT2 inhibitor: inactive; hNpr1 antagonist: 11.2µM*; FLuc inh: inactive; HEK293 tox: inconclusive; 3T3 cytotox: inconclusive; NPR1 antag cnf: 21.7µM*; Npr2 selectivity: 21.7µM*; FLuc counter: -6.8%; GloSensor ctrl: 19.3µM*

What do the screens show for `CC1CCCN(C(=O)C2CCCN(c3cnc4nccnc4c3)C2)C1` (stereo not given)?
GPT2 inhibitor: inactive; hNpr1 antagonist: 2.8%; FLuc inh: inactive; HEK293 tox: 7.2%; 3T3 cytotox: -18.8%

How did O=C(NCc1ccccc1Cl)c1ccc2nnc(Cc3ccc(Cl)cc3)n2c1 do in these assays?
GPT2 inhibitor: 3.1%; HEK293 tox: inconclusive; 3T3 cytotox: inconclusive

What do the screens show for `Cn1nc(C(=O)N2CCCN(C(=O)C3CC3)C(c3ccccc3)CC(=O)NCC2)c2ccccc21` (stereo not given)?
GPT2 inhibitor: inactive; hNpr1 antagonist: 0.0%; FLuc inh: inactive; HEK293 tox: -5.0%; 3T3 cytotox: -8.6%

High-throughput results (PubChem)
